Article PMC11574364

Columns and labels:
Assay in all cases: protein domain microarray probed with biotinylated miRNA; Domain array: 20 mM Tris-HCl pH 7.4, 200 mM KCl, 0.2 mM EDTA, 0.05% NP40, 2 ug/ul heparin, overnight 4 C. ORF array: PBS pH 7.0 with RNase inhibitor, 100 ng RNA; high values mean tight binding
Conditions in all cases: ssRNA
[1] = target: Musashi-1 (Homo sapiens, UniProt O43347)
[2] = target: FIR (Homo sapiens, UniProt Q9UHX1)
[3] = target: HNRNPCP5 (Homo sapiens, UniProt B2RXH8)
[4] = target: T1, hnRNP-F (Homo sapiens, UniProt P52597)
T1 sequence: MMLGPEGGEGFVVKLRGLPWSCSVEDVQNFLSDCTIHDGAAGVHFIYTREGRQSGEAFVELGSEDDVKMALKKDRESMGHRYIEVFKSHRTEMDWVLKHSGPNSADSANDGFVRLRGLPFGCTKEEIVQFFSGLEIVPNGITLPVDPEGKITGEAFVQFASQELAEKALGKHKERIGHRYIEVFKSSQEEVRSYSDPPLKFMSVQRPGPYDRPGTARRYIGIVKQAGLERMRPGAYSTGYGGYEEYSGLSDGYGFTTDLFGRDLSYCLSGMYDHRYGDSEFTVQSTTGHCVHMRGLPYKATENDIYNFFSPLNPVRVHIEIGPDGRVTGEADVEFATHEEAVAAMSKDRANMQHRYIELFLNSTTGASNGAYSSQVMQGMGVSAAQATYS

[5] = target: IGF2BP1 (Homo sapiens, UniProt Q9NZI8)
[6] = target: T2, GRSF1 (Homo sapiens, UniProt Q12849)
T2 sequence: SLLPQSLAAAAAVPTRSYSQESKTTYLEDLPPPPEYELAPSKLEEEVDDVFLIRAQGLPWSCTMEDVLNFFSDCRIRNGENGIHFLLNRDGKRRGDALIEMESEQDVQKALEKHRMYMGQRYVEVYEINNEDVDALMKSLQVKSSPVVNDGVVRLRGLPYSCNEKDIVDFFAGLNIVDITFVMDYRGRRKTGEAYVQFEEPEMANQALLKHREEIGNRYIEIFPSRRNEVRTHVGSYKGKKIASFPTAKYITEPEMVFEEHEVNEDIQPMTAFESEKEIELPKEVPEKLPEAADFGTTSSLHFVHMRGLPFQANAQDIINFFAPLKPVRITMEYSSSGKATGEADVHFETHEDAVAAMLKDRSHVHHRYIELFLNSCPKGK

[7] = target: hnRNP-I(3-4) (Homo sapiens, UniProt P26599)
[8] = target: T3, ENOX2 (Homo sapiens, UniProt Q16206)
T3 sequence: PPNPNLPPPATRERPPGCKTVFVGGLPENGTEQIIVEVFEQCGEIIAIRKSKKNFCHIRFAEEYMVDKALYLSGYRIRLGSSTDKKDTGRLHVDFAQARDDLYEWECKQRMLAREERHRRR

[9] = target: T4, TAT-SF1 (Homo sapiens, UniProt O43719)
T4 sequence: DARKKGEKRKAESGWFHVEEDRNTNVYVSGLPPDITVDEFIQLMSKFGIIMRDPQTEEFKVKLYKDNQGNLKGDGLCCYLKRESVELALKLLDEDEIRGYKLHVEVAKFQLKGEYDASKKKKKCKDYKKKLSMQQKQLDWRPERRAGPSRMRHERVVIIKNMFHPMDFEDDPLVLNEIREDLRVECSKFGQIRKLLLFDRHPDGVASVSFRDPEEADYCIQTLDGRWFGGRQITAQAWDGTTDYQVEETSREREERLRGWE

[10] = target: T5, AKAP1 (Homo sapiens, UniProt Q92667)
T5 sequence: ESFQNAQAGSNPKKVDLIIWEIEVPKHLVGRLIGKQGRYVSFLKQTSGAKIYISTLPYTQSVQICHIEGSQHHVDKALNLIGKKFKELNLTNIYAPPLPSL

IGF2BP1, sequence (Q9NZI8 1-176): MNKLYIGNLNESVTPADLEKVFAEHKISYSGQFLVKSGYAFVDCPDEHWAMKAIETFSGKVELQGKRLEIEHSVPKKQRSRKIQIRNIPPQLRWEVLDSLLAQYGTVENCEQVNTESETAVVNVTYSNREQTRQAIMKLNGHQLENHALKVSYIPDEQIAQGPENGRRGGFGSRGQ
FIR, sequence (Q9UHX1 110-559): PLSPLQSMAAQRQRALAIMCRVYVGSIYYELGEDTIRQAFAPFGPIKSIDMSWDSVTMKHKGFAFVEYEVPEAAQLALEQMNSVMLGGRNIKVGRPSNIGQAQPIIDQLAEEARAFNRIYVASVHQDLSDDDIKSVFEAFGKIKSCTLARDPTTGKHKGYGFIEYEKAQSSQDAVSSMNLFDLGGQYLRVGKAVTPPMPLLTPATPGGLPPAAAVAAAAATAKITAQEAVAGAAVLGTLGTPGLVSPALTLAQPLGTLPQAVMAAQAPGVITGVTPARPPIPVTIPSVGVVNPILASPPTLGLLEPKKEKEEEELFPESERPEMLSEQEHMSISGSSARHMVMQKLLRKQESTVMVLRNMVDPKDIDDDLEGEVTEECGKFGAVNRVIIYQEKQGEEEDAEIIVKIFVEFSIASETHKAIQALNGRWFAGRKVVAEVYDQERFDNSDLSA
HNRNPCP5, sequence (B2RXH8 1-110): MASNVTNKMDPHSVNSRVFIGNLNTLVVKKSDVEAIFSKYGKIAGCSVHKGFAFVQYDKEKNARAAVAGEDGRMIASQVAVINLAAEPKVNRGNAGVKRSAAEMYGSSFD
Musashi-1, sequence (O43347 1-203): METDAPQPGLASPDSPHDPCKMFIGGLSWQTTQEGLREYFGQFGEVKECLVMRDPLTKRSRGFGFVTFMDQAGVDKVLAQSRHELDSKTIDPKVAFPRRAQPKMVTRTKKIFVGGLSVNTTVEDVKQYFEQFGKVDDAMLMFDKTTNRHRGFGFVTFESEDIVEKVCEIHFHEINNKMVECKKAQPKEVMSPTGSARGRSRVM
hnRNP-I(3-4), sequence (P26599 346-557): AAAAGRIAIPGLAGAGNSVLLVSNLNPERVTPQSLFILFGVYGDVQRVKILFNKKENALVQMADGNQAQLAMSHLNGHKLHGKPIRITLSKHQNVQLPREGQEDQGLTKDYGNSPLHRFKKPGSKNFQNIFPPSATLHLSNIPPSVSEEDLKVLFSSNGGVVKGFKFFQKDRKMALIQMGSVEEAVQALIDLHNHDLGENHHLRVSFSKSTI

Sequence | binding signal [1] [fluorescence intensity] | binding signal [2] [fluorescence intensity] | binding signal [3] [fluorescence intensity] | binding signal [4] [fluorescence intensity] | binding signal [5] [fluorescence intensity] | binding signal [6] [fluorescence intensity] | binding signal [7] [fluorescence intensity] | binding signal [8] [fluorescence intensity] | binding signal [9] [fluorescence intensity] | binding signal [10] [fluorescence intensity]
AGAGGUAGUAGGUUGCAUAGUU | 3624 ± 8.34 | 939 ± 116 | 48 ± 3.14 | 2388 ± 13.7 | 35.9 ± 7.28 | 4990 ± 87.4 | 786.56 ± 0.269 | 77.1 ± 15.4 | 125.2 ± 1.17 | 91.72 ± 0.827
UGAGGUAGUAGGUUGUAUAGUU | 1480 ± 17 | 717 ± 15 | 24.6 ± 1.06 | 624 ± 22.5 | 26.3 ± 0.771 | 1790 ± 23.3 | 323 ± 28.7 | 20.7 ± 2.55 | 33.2 ± 1.48 | 
CAGUGCAAUGAUGAAAGGGCAU | 1460 ± 30.9 | 384 ± 26.4 | 42.4 ± 3.23 | 1670 ± 29.4 | 32.4 ± 2.43 | 2340 ± 154 | 401.7 ± 2.43 | 54.1 ± 16.7 | 90 ± 1.75 | 47.9 ± 2.28
UGAGGUAGUAGGUUGUGUGGUU | 1830 ± 23.3 | 1610 ± 121 | 93.8 ± 2.53 | 1210 ± 41.5 | 47.9 ± 7.33 | 2120 ± 63.5 | 945.75 ± 0.764 | 118 ± 1.51 | 184.1 ± 0.318 | 202 ± 12.1
UAGCUUAUCAGACUGAUGUUGA | 156 ± 11 | 1240 ± 132 | 23.4 ± 0.714 | 25.7 ± 1.8 | 23 ± 0.714 | 39.7 ± 8.15 | 230 ± 15.3 |  |  | 
UGAGGUAGUAGGUUGUAUGGUU | 2400 ± 10.1 | 1510 ± 21.2 | 65.5 ± 1.7 | 953.1 ± 0.948 | 43 ± 9.13 | 2945 ± 11.9 | 934 ± 43.3 | 74.91 ± 0.417 | 116 ± 5.61 | 102 ± 9.24
